Source: PubChem
Most compounds without a hit are left out; they make up all but 2.6% or so of the library.
PAFAH1B2 FP inh: inhibitors of human PAFAH1B2 | recombinant PAFAH1B2, FP-rhodamine activity probe, fluorescence polarization | inhibition, % at 3.39 µM | hit rate 1.2% among 340,000 | AID 492953;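 active means inhibition above the mean of all tested compounds plus 3 SD, cut at about 24% in these data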;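 further: 0% = enzyme with DMSO and 100% = wells lacking PAFAH1B2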
Target sequence (P68402 whole entry, looked up): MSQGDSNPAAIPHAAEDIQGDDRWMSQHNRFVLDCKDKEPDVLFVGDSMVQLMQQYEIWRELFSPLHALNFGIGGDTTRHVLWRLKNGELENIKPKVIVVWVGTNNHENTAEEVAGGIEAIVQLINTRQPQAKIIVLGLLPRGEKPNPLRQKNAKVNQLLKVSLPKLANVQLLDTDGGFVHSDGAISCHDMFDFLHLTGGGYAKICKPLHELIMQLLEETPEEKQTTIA
PAFAH2 inh: PAFAH2 (human) inhibition | recombinant PAFAH2, FP-rhodamine activity probe, fluorescence polarization | inhibition, % at 3.39 µM | Q99487 | AID 492956 | hit rate 0.99% among 340,000;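 active means inhibition above the mean over all tested compounds plus 3 SD, cut at about 30% in these data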;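 further: inhibitors block probe labeling of enzyme so polarization drops; 0% = enzyme with DMSO and 100% = wells lacking PAFAH2 protein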
PKA-R1A act: PKA-R1A complex activation. P00514+P68181. PKA-R1A dissociation, Cy5-IP20 fluorescence polarization; scaled: DMSO 0%, 113 µM cGMP 100%. activation, % at 11.4 µM. hit rate 0.083% among 340,000;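 active means percent activation above the mean of all tested compounds plus 3 SD, cut at about 19% in these data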;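 further: higher means more PKAc released from R1A so a rise in polarization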
PKA-R2B act: PKA-R2B complex activation. PKA-R2B holoenzyme dissociation, Cy5-IP20 fluorescence polarization; R2B truncated from residue 108, S112A mutant; 0% DMSO only, 100% 113 µM cGMP. activation, % at 11.4 µM. hit rate 0.079% among 340,000. P22694+P31323;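 active means activation above a cutoff set at the mean over all compounds plus 3 SD, cut at about 18% in these data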;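 further: higher means more holoenzyme dissociation and a rise in polarization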
PAFAH1B3 FP inh: PAFAH1B3 (human) inhibition; Q15102; recombinant PAFAH1B3, FP-rhodamine probe, fluorescence polarization; inhibition, % at 3.39 µM; hit rate 0.28% among 340,000;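 active means inhibition above the screen-wide average of all tested compounds plus 3 SD, cut at about 25% in these data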;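 further: 0% = enzyme with DMSO only and 100% = wells lacking PAFAH1B3 protein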
Target sequence (Q15102 whole entry, looked up): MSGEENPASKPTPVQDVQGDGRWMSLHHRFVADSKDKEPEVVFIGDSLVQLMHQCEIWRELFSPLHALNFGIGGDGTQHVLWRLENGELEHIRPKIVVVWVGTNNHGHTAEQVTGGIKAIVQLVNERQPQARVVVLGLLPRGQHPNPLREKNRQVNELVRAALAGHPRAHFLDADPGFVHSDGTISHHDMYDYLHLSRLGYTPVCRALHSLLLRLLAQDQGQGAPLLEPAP
pPAFAH inh: pPAFAH (human) enzyme inhibition; recombinant pPAFAH, FP-rhodamine probe fluorescence polarization; inhibition, % at 3.39 µM; Q13093; hit rate 1.5% among 330,000;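 active means inhibition above the mean inhibition across the screen plus 3 SD, cut at about 25% in these data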;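 further: inhibitors block binding of the rhodamine activity-based probe so polarization drops; 0% = enzyme with DMSO and 100% = wells lacking pPAFAH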
PAFAH2 FP conf: PAFAH2 (human) inhibition, confirmed | inhibition, % at 3.39 µM | recombinant PAFAH2, FP-rhodamine activity probe, fluorescence polarization | AID 493030 | hit rate 65% among 2,300 | shares compounds with PAFAH2 inh;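 active means mean inhibition over three repeats above a set limit taken from the earlier primary screen, cut at about 30% in these data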;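 further: inhibitor blocks binding of rhodamine activity probe so polarization falls; 0% = enzyme with DMSO and 100% = wells lacking PAFAH2 protein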
* marks the source's active call; other numbers are inactive results; / = no result shown.

SMILES | PAFAH1B2 FP inh | PAFAH2 inh | PKA-R1A act | PKA-R2B act | PAFAH1B3 FP inh | pPAFAH inh | PAFAH2 FP conf
COc1ccc(C(=O)O/N=C(/c2ccccc2)c2ccncc2)cc1OC | 14 | 74* | -16 | 0 | 6 | 2 | 80*
COc1ccc(CNCc2ccc3ccccc3c2)c(OC)c1 | 1 | -1 | -10 | 1 | 1 | -1 | /
CC(=O)c1ccc(NC(=O)c2ccc(NC(=O)CCS(=O)(=O)c3cccs3)cc2)cc1 | 0 | 72* | -9 | -8 | 0 | 1 | 58*
COc1ccc(NC(=O)C2CCN(S(=O)(=O)c3ccc(Cl)c(C(F)(F)F)c3)CC2)cn1 | / | / | -8 | -5 | / | / | /
N/C(Cc1ccc(Cl)cc1Cl)=N\OC(=O)Cc1ccccc1 | 17 | 0 | 7 | -5 | -1 | 7 | /
Cc1ccc([N+](=O)[O-])c(NC(=O)COC(=O)C2CC3CCCC(C2)C3=O)c1C (configuration not stated) | 2 | 34* | -4 | -2 | 8 | 0 | 32*
COc1ccc(CCNC(=O)COC(=O)c2cccs2)cc1 | -1 | 44* | -2 | 5 | 1 | / | 34*
O=C(COC(=O)c1ccc(F)cc1)NCc1ccc(F)cc1 | -1 | 31* | 4 | 1 | -4 | 5 | 18
Cc1ccc(C(=O)OCC(=O)NCc2cccs2)s1 | 2 | 65* | -4 | 1 | 1 | / | 57*
O=C(COc1ccc([N+](=O)[O-])cc1)NCc1ccncc1 | / | / | / | / | / | 3 | /
O=C1C(Cl)=C(NCCc2ccccc2)C(=O)N1CCc1ccccc1 | 2 | 0 | 3 | 4 | 0 | -7 | /
CC1=NOC(=O)/C1=C\c1ccc(-c2ccccc2Br)o1 | 24 | 44* | -2 | 2 | 20 | / | 25
C/C=C(\C)CN1CCC(n2nccc2NC(=O)CCCc2ccccc2)CC1 | 7 | 5 | -12 | 1 | 1 | / | /
CNc1ccc(C(=O)OCC(=O)Nc2ccnn2C(C)C)cc1[N+](=O)[O-] | 4 | 60* | -15 | -3 | 3 | 2 | 46*
CCN(c1ccccc1)S(=O)(=O)c1ccc(Cl)c(NC(=O)COC(=O)c2ccc(Cl)c(N)c2)c1 | 8 | 40* | 8 | 6 | 6 | 19 | 20
CC(=O)Nc1cccc(C(=O)N2CCN(S(=O)(=O)c3ccc(C4CCCCC4)cc3)CC2)c1 | 1 | 1 | -12 | -9 | -3 | / | /
COc1ccc(/C=N/n2c(C)nc3ccccc3c2=O)cc1OC | 4 | 1 | -3 | -16 | -2 | 0 | /
N#Cc1ccc(C(=O)OCC(=O)N2CCCC2)cc1 | -4 | -14 | 1 | -9 | -3 | 3 | /
O=C(Nc1ccccc1Cl)c1sccc1-c1ccccc1 | 12 | -4 | -14 | 5 | 7 | 4 | /
O=C1C(=Cc2ccco2)CCC1=Cc1ccco1 | 4 | 56* | 1 | 3 | 5 | / | 18
COc1ccc(-c2cc(C(=O)N3CCN(S(=O)(=O)c4ccc(C)cc4)CC3)[nH]n2)cc1 | 7 | 3 | -8 | 1 | 17 | -5 | /
CC(SCC(=O)Nc1ccccc1Br)c1nc2ccccc2c(=O)[nH]1 (configuration not stated) | 4 | 7 | 10 | 10 | 11 | 0 | /
COc1cc2nc(-c3ccc(Br)o3)oc(=O)c2cc1OC | -2 | 53* | -7 | 1 | 5 | 3 | 41*
O=C(O)c1ccc(CNC(=O)c2ccccc2NC(=O)c2ccc([N+](=O)[O-])cc2)cc1 | 4 | 38* | 0 | 0 | 4 | 2 | 30*
O=C(O)C1C(c2ccccc2)c2ccccc2C(O)C1CO (configuration not stated) | 11 | -1 | -4 | -11 | 5 | / | /
CCN(CC)S(=O)(=O)c1ccc(C)c(NC(=O)COC(=O)c2ccc(C)c(S(=O)(=O)N3CCOCC3)c2)c1 | 1 | 81* | -7 | -4 | 4 | 14 | 61*
